tim10-1 inh: growth inhibitors of tim10-1 mutant yeast; S. cerevisiae tim10-1 ts strain growth, BacTiter-Glo, 24 h; inhibition, % at 20 µM; 2.2% of 330,000 active; AID 463190;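 active means inhibition of at least 40%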;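 further: mutant grown at 25 °C; 0% = DMSO wells with yeast and 100% = wells holding no yeast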
PfHsp90 set2: growth inhibition of yeast expressing Plasmodium Hsp90. S. cerevisiae expressing PfHsp90, BacTiter-Glo ATP, 48 h; yeast lacking PDR1 and PDR3 efflux regulators. inhibition, % at 9.4 µM. 0.32% of 310,000 active. AID 504621;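 active means every replicate shows inhibition above about 80%, whatever the replicate mean, limit read from the data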;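 further: 0% = DMSO neutral controls and 100% = 20 µM radicicol positive controls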
TIM10 inh: growth inhibitors of TIM10 yeast strain. S. cerevisiae TIM10 strain growth, BacTiter-Glo luminescence, 24 h. inhibition, % at 10 µM. 1.4% of 330,000 active;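 active means inhibition of 40% or more at the single tested concentration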;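 further: wild-type TIM10 isogenic control strain grown at permissive 25 °C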
SKKanGAS inh: inhibitors of SKKanGAS S. pyogenes growth in kanamycin (SK-promoter or general growth effect). AID 1662. BacTiter-Glo, 6 h. inhibition, % at 7.5 µM. 1.3% of 300,000 active;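 active means mean replicate score, as percent of positive control median, at least 50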;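 further: strain carries kanamycin resistance gene driven by streptokinase promoter and grows in 40 µg/ml kanamycin; loss of luminescence reflects streptokinase promoter inhibition or plain growth inhibition; 0% = median of DMSO wells and 100% = positive control at its reference dose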
tim23-1 inh: growth inhibitors of tim23-1 mutant yeast | S. cerevisiae tim23-1 growth, BacTiter-Glo luminescence, 24 h | inhibition, % at 20 µM | 1.3% of 330,000 active | AID 463212;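 active means growth inhibition of the mutant yeast at or above 50%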;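 further: temperature-sensitive mutant grown at 25 °C; plate controls were DMSO-treated mutant yeast for no effect and medium wells lacking yeast for full effect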
NALP3 yeast inh: inhibitors of NALP3 inflammasome in yeast; Yeast reconstituted NLRP3/ASC/caspase-1, beta-gal luminescence, 24 h; inhibition, % at 10 µM; 0.39% of 330,000 active; AID 2825;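 active means inhibition of 50% or more; inactive means inhibition below 50%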;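 further: plate controls were induced DMSO wells for no effect and uninduced yeast grown without galactose for full effect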
NALP3 yeast conf: NALP3 inhibition confirmation in yeast. shares compounds with NALP3 yeast inh. yeast expressing human NALP3, luminescence. inhibition, % at 10 µM. 81% of 1,300 active. AID 435006; in the data active means inhibition above about 48%
Casp1 ASC ctr: counter-screen for NALP3 inhibitors: yeast caspase-1-ASC; shares compounds with NALP3 yeast inh; yeast expressing Caspase-1-ASC, luminescence counter screen; inhibition, % at 10 µM; 66% of 1,000 active; AID 488784
NALP3 yeast rt: confirmation retest of NALP3 inhibitors in yeast. shares compounds with NALP3 yeast inh. yeast expressing human NALP3, luminescence read-out. inhibition, % at 10 µM. 53% of 1,000 active
Active calls of the source: *; · = not tested or not shown; ! = not active in a repeat. An excerpt weighted towards active compounds, which were near 4.5% of everything screened. Unless noted, no stated cut-off is given here; in the data, active means inhibition above about 50%; inactive means the rest.

SMILES	tim10-1 inh	PfHsp90 set2	TIM10 inh	SKKanGAS inh	tim23-1 inh	NALP3 yeast inh	NALP3 yeast conf	Casp1 ASC ctr	NALP3 yeast rt
Cc1c(C(=O)Nc2ccccc2F)cnn1-c1ccccc1	-3.3	10.1	6.1	-4.6	11.8	47.3	·	·	·
COC(=O)c1ccc(COc2cccnc2[N+](=O)[O-])cc1	-4.6	2.8	6.6	2.3	10.5	39.0	·	·	·
O=C(/C=C/c1ccccc1)NCC(=O)N/N=C/c1ccco1	2.5	2.9	8.0	-2.5	3.8	8.5	·	·	·
Cc1cc(C(=O)COC(=O)c2csc3c2CCCC3)c(C)n1C	-10.0	4.5	1.9	-3.6	11.8	53.5*	62.3*	33.4	23.4
COc1ccccc1-c1noc2ncnc(Nc3cccc(C)c3)c12	11.7	-0.3	-10.4	5.1	-1.1	64.3*	70.7*	59.8*	39.8
O=C(Cn1cnc2c(NCc3ccccc3)ncnc21)NCCc1cc2ccccc2[nH]1	-1.5	0.2	-9.0	·	20.9	·	·	·	·
Oc1c(C=Nc2cccnc2)sc2ccccc12	3.7	11.5	20.6	4.4	-1.2	20.2	·	·	·
CNC(=O)/C(C#N)=C/c1ccc(OCCOc2ccccc2)cc1	-8.5	-16.1	-7.6	-9.9	31.7	55.6*	72.8*	57.6*	48.4
c1coc(CNc2c3c(nc4ncnn24)CCCC3)c1	17.1	-13.2	3.4	1.4	10.0	0.8	·	·	·
CCOc1ccc(N2CC(C(=O)Nc3cccc(C(=O)NC4CC4)c3)CC2=O)cc1 (stereo not given)	12.3	-1.7	1.1	·	6.7	20.3	·	·	·
COCCNC(=S)N(CCO)Cc1cc2cc3c(cc2[nH]c1=O)OCCO3	-3.1	-4.8	4.3	0.6	6.2	6.9	·	·	·
COc1ccc2cc1Oc1ccc(cc1)C[C@H]1c3c(cc(OC)c4c3Oc3c(ccc5c3[C@H](C2)N(C)CC5)O4)CCN1C	-36.5	13.7	-12.6	·	-43.1	68.6*	53.0*	57.2*	69.4*
CCC1Nc2ncnc(N3CCN(c4ccccn4)CC3)c2N(Cc2ccc(Br)cc2)C1=O (stereo not given)	-7.5	-7.4	8.3	·	31.5	55.7*	69.6*	48.4	65.7*
Cc1nn(-c2ccccc2)cc1C(=S)Nc1ccccc1	31.1	22.6	17.5	-2.6	38.1	52.1*	63.1*	57.1*	57.7*
O=C(/C=C/c1cccc([N+](=O)[O-])c1)NCCSCc1cccc(Cl)c1	38.4	-6.5	37.1	-1.7	36.9	71.3*	-6.3	·	·
C=CCNc1oc(C2CCCC2)nc1C#N	-1.6	18.9	0.2	·	5.3	16.4	·	·	·
Oc1ccc(N=Nc2nc(-c3ccccc3)c(-c3ccccc3)[nH]2)cc1	9.7	100.0*	21.9	30.9	32.1	50.6*	62.0*	74.8*	50.0
NC(=O)c1cccc2c1-c1ccccc1/C2=N/NC(N)=S	-12.7	-0.1	12.4	-14.8	19.8	27.0	·	·	·
Brc1cc2c(cc1Br)OCCOCCOCCOCCO2	22.3	28.1	0.3	-7.7	21.5	-1.4	·	·	·
CCc1nc(SCc2cccnc2)c2c(=O)n(C)c(=O)n(C)c2n1	-2.0	-43.1	-6.5	-7.3	43.9	53.3*	67.5*	58.2*	47.8
O=[N+]([O-])c1ccc(C2CN=C(Nc3ccccc3)S2)cc1 (stereo not given)	-23.4	-16.9	6.3	17.0	14.3	25.7	·	·	·
Cc1nc(N2CCN(Cc3ccccc3)CC2)nc2c1CCC2	4.1	-5.0	-20.5	5.6	-21.7	-1.9	·	·	·
O=S(=O)(NC1CC2CCC1C2)c1ccc(Br)s1 (stereo not given)	-43.2	-20.5	-132.6	7.4	12.5	50.4*	62.7*	59.4*	40.0
O=C(COc1cccc(Br)c1)NN=C1c2ccccc2-c2ccccc21	8.4	-39.3	11.0	-14.2	5.7	-0.2	·	·	·
Cc1cc(C)c2c(N)c(-c3nc4ccccc4[nH]3)sc2n1	-1.3	2.9	19.2	0.1	34.7	50.1*	61.9*	37.0	41.0
SMILES	tim10-1 inh	PfHsp90 set2	TIM10 inh	SKKanGAS inh	tim23-1 inh	NALP3 yeast inh	NALP3 yeast conf	Casp1 ASC ctr	NALP3 yeast rt
O=C(Nc1cc(Cl)ccc1-n1cncn1)c1ccc([N+](=O)[O-])s1	33.8	114.4*	25.5	16.2	46.7	82.4*	90.8*	·	·
CC[n+]1ccc(C(=O)NCc2ccccc2)cc1	9.1	1.6	16.7	-0.6	-3.2	-9.4	·	·	·
COc1cc(CNC(C)c2ccccc2)cc(Cl)c1OCC(=O)Nc1ccccc1 (stereo not given)	6.9	1.6	21.1	-15.0	20.3	53.0*	44.0	·	·
O=C(Nc1ccc(Nc2ccccc2)cc1)c1cccc(F)c1	-38.6	-2.0	4.6	1.3	20.1	56.6*	72.2*	50.8*	57.2*
O=C(CSc1ncnc2[nH]ncc12)Nc1cccc(Oc2ccccc2)c1	24.2	·	27.6	-1.8	15.0	0.1	·	·	·
Clc1ccc(OCc2nnnn2-c2ccccc2)cc1	38.9	8.8	6.8	4.5	29.9	-114.3	-41.1	·	·
COc1cccc(C(=O)NCCSc2c(C)[nH]c3ccccc23)c1OC	11.8	-37.2	17.5	6.5	19.3	5.6	·	·	·
Cc1ccc2c(c1)CCCN2C(=O)c1cc(C)c(C)s1	14.1	11.5	-11.6	·	24.2	51.8*	59.0*	44.5	35.1
CCN1CCN(C(=O)/C=C/c2ccc(C)o2)CC1	-1.8	8.6	3.8	5.5	-2.8	-7.6	·	·	·
CC1CCCN(C(=S)SCC(=O)O)C1 (stereo not given)	6.6	-3.4	-1.2	1.8	8.4	12.6	·	·	·
Nc1nc2ccccc2cc1-c1cccs1	14.1	12.6	0.8	0.6	35.1	50.7*	69.4*	59.4*	63.0*
CCn1c(CCNC(=O)c2ccco2)nc2ccccc21	3.2	-13.2	-23.1	1.2	-0.5	14.9	·	·	·
CCOC(=O)C1=C(COCCN)NC(C)=C(C(=O)OC)C1c1ccccc1Cl (stereo not given)	22.0	-9.7	15.3	2.0	15.3	52.7*!	58.8*	44.0	48.6
CC(C)NC(=O)[C@]1(C)CCC[C@@]2(C)C3CC[C@@]4(C)C[C@]3(CCC21)CC4=O (stereo not given in full)	14.5	35.5	3.5	·	45.0	58.7*	49.2	52.8*	53.1*
COc1cccc(CN2CCN(Cc3cccc(Br)c3)CC2)c1OC	-1.6	1.9	-0.3	3.8	2.5	29.4	·	·	·
O=C(Nc1ccc(-c2cn3ccccc3n2)cc1)c1ccc(Cl)cc1	-5.0	-26.8	2.6	-0.5	11.5	17.6	·	·	·
